Our source for the activation factor values is PubChem BioAssay AID1214 (Sanford-Burnham Center for Chemical Genomics, 2008).

Screen size: about 190,000 compounds; about 10 (0.005%) were called active. The list is a sample of the results. Unmarked numbers belong to inactive results.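 The calls were made as follows: active = activation factor of 2 or more at 20 µM, relative to plate controls; inactive = the rest.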

In the test the target is Mannose-6-phosphate isomerase (Homo sapiens) (UniProt P34949). As to the kind of experiment: activators of human PMI, primary screen, biochemical, fluorescence intensity, near-Km mannose 6-phosphate (AID 1214). As to conditions: purified human PMI, coupled resazurin fluorescence, 20 min; at 20 µM; stronger effect = higher value; 1 = vehicle control, 0 substrate-free wells.
Mannose-6-phosphate isomerase (Homo sapiens), sequence (P34949 whole entry, looked up): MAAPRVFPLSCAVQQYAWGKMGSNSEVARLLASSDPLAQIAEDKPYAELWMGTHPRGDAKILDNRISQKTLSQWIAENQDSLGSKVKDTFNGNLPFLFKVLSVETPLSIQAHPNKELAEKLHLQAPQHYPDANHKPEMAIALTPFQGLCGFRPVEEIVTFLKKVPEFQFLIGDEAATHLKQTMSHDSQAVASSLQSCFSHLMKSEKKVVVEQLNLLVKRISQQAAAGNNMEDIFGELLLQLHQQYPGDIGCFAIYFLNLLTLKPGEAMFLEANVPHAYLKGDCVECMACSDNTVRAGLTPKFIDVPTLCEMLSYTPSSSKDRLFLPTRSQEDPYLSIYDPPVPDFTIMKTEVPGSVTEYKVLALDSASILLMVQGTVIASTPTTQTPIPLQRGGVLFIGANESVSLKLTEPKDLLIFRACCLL
As to `COC(=O)c1cc(NC(=O)CN2CCN(C(C)=O)CC2)cc(C(=O)OC)c1`, the activation factor is 0.9.

Turning to `C/C(N)=C(/C#N)C(=O)COC(=O)CNS(=O)(=O)c1ccc(C)cc1`, the activation factor is 1.

As for `CCNC(=O)CC1C(=O)N(c2ccc(F)cc2)C(=O)N1CCc1sccc1C` (stereo not given), the activation factor was 1.1.

In the case of `CCOc1ccc(C(C)=O)cc1CSc1nnc(-c2ccncc2)n1CCOC`, the activation factor was 1.1.

As to `CCOCCCNCc1ccc(OCc2ccc(F)cc2)c(OC)c1`, the activation factor was 0.9.

Consider `CCCCc1nnc(NC(=O)CSc2nc(N)cc(=O)[nH]2)s1`, for which the activation factor is 0.8.

For `O=C(NCCN1C(=O)S/C(=C\c2cccnc2)C1=O)c1cccc(OC(F)F)c1`, the activation factor was 0.9.

With `O=C1/C(=C\c2cccnc2)CN(Cc2ccccc2)C/C1=C\c1cccnc1`, the activation factor is 0.9.

`Cc1nnc(SC(C(=O)Nc2cc(Cl)cc(Cl)c2)c2ccccc2)[nH]c1=O` (stereo not given): the activation factor is 1.

With `CC(C)CC(=O)NC(=S)NNC(=O)c1cccc([N+](=O)[O-])c1`, the activation factor is 0.9.

Turning to `CC1CCCCN1C(=S)NCc1ccccc1` (stereo not given), the activation factor is 0.9.

As to `CN(C)S(=O)(=O)c1ccc(NC(=O)N2CCOCC2)cc1`, the activation factor is 1.

With `Cc1cc(C(=O)COC(=O)CNC(=O)c2ccc(F)cc2)c(C)n1Cc1ccco1`, the activation factor was 0.9.

Regarding `Cc1ccc2nc(-c3cccnc3)c(NC3CCCC3)n2c1`, the activation factor was 0.9.

Take `CC(C)[C@H](NC(=O)c1ccc(F)cc1)C(=O)OCC(=O)NC(=O)c1cccn1C`: the activation factor is 0.9.

Consider `CCOC(=O)C1=C(C)OC(N)=C(C#N)C1c1cncc(-c2ccc(F)cc2)c1` (stereo not given), for which the activation factor is 1.1.

For `CCC(C)NC(=O)c1nn(C)c(=O)c2ccccc12` (stereo not given), the activation factor is 1.1.

In the case of `O=C(CN1C(=O)CC(c2ccccc2)S(=O)(=O)c2ccccc21)NC1CCCC1` (stereo not given), the activation factor was 1.1.

On to `N#Cc1ccc(CSc2nnc3ccccn23)cc1`, for which the activation factor was 1.

`Cc1ccnc(SCC(N)=O)n1`: the activation factor was 1.1.

In the case of `CCC(C)(C)C1CCC(=NNC(=O)c2ccc(Br)o2)CC1` (stereo not given), the activation factor is 1.

Take `CCOC(=O)/C(=N\Nc1ccccc1[N+](=O)[O-])c1csc(Nc2ccccc2)n1`: the activation factor is 0.9.

In the case of `COC(=O)C(C)N=Cc1ccccc1` (stereo not given), the activation factor was 0.9.

On to `Cc1onc(C(=O)NN)c1C(=O)N1CCN(C(c2ccccc2)c2ccccc2)CC1`, for which the activation factor was 0.9.

Take `CCOCCCNC(=O)C(NC(=O)Cc1c[nH]c2ccccc12)c1ccc(OC)cc1` (stereo not given): the activation factor is 0.9.

Consider `CC/C(O)=C1\C(=O)CC(C)(C)CC1=NCCc1nc2ccccc2[nH]1`, for which the activation factor is 1.1.

Take `N#Cc1ccccc1NC(=O)c1cccc(COc2ccc(Cl)cc2Cl)c1`: the activation factor was 0.9.

In the case of `CCCCc1ccc(NC(=S)NCCCN2CCOCC2)cc1`, the activation factor is 1.

For the compound `COc1cc(CNCCN(C)C)ccc1OCc1c(F)cccc1Cl`, the activation factor was 1.

As to `O=C(CCNC(=O)Cn1ccc2ccccc2c1=O)NCCC1=CCCCC1`, the activation factor was 1.

On to `Cn1c(=O)c2cc(S(=O)(=O)NCCC(=O)Nc3ccc(F)cc3F)ccc2n(C)c1=O`, for which the activation factor was 1.

Take `Cc1cccc(C)c1NC(=O)C1(N(C(=O)c2ccccn2)c2ccc(O)cc2)CCCCC1`: the activation factor was 0.9.

Take `Cc1ccc(CN2CCN(Cc3ccccc3-c3ccco3)CC2CCO)o1` (stereo not given): the activation factor is 0.9.

As for `CCOCCCNC(=O)C(NC(=O)c1ccccc1O)c1ccccc1` (stereo not given), the activation factor is 1.1.

As to `O=C(Cc1ccccc1)NNC1CC(=O)N(c2ccc(Br)cc2)C1=O` (stereo not given), the activation factor was 0.9.

Consider `Cc1ccc(-c2ccc(/C=C(\C#N)C(N)=S)o2)c([N+](=O)[O-])c1`, for which the activation factor was 1.

`Cn1cc(C(=O)NCc2ccccc2F)cn1`: the activation factor was 1.

On to `OC1CSc2nc3ccccc3n2C1` (stereo not given), for which the activation factor is 0.9.

For `CCN(C(=O)COC(=O)c1cc(NS(=O)(=O)c2ccc(Cl)c([N+](=O)[O-])c2)ccc1O)C1CCCCC1`, the activation factor was 0.8.

With `COCCCNC(=O)C1CCC(CNS(=O)(=O)c2ccc(OC)cc2)CC1` (stereo not given), the activation factor was 1.

For `COc1ccc(N2CCN(C(C)=C3C(=O)c4ccccc4C3=O)CC2)cc1`, the activation factor is 0.9.

As to `COc1ccc(OC)c(-n2c(=S)[nH]c3cc(C(=O)N4CCCCC4)ccc3c2=O)c1`, the activation factor was 1.

Take `Cn1c(CNC(=O)c2ccccc2F)nnc1SCc1ccc(F)cc1`: the activation factor is 1.2.

As to `COc1ccc2c(c1)c(=O)c(C(=O)c1ccc(Cl)cc1)cn2CC(=O)Nc1ccc(F)cc1`, the activation factor was 1.

For the compound `CC(C)NC(=S)Nc1cccc2cnccc12`, the activation factor was 1.

As to `O=C(N/N=C/c1ccc(Cl)cc1)c1nc2ccc([N+](=O)[O-])cc2c(=O)[nH]1`, the activation factor was 1.

For the compound `CCCNC(=O)OC[C@H]1O[C@H](CCO/N=C/[C@@H](NS(=O)(=O)c2ccc(C)cc2)[C@H](C)/C=C/CC(=O)OC)C=C[C@@H]1Oc1ccc(OC)cc1`, the activation factor was 0.9.

With `O=C(Nc1nnc(SCc2ccccc2Cl)s1)c1cccc([N+](=O)[O-])c1`, the activation factor was 0.9.

Turning to `CSc1ccc(CNCCN2CCOCC2)cc1`, the activation factor is 1.1.

Take `CC(C)(C)NC(=O)NC(=O)COC(=O)Cc1c(F)cccc1Cl`: the activation factor was 1.2.

Regarding `CCCCCC1CCC(c2nnc(SCC(C)=O)o2)CC1` (stereo not given), the activation factor is 1.

Consider `Cc1ccccc1OCCC(=O)OCC(=O)NC(C)c1ccccc1` (stereo not given), for which the activation factor was 1.

For the compound `O=C(CSc1cccc[n+]1[O-])c1ccc(-c2ccccc2)cc1`, the activation factor was 1.2.

For `Cc1cc([N+](=O)[O-])nn1CC(=O)Nc1ccc(Cc2ccncc2)cc1`, the activation factor was 1.

Take `COCCNC(=O)C(OC(=O)c1cccs1)c1ccc(F)cc1` (stereo not given): the activation factor was 1.

For the compound `Cc1ccc(S(=O)(=O)N2CCN(CC(=O)N/N=C/c3ccc(Br)s3)CC2)cc1`, the activation factor is 0.9.

In the case of `CN(CC(=O)NCCc1ccccn1)S(=O)(=O)c1ccc(Cl)cc1`, the activation factor was 0.9.

With `CC1=C(C(=O)Nc2cc(C)ccn2)C(c2cnn(C)c2)C2=C(CC(c3ccccc3)CC2=O)N1` (stereo not given), the activation factor was 1.

For the compound `O=C(Nc1ccc(CSc2ccccc2)cc1)c1ccc(CN2CCOCC2)cc1`, the activation factor is 1.1.

As to `COc1ccc(Cl)cc1NC(=O)C(C)N1CCc2ccccc21` (stereo not given), the activation factor was 1.1.

As for `Cc1ccn(CC(=O)N2N=C(C(F)F)CC2(O)C(F)F)n1` (stereo not given), the activation factor was 1.1.

Regarding `N#Cc1c(C(F)(F)F)cc(-c2ccc(Cl)cc2)nc1SCC(=O)O`, the activation factor was 1.

As to `CCOC(=O)C1CCN(S(=O)(=O)c2cc(F)ccc2OC)CC1`, the activation factor was 1.

Consider `COCCNc1nc2nonc2nc1N(C)Cc1ccc(C)cc1`, for which the activation factor was 0.9.

With `Cc1ccc(NC(=O)CC(=O)Nc2ccc(C)cc2)cc1`, the activation factor is 1.

As for `CCOC(=O)C1=C(N)N(c2ccc(C)cc2)C2=C(C(=O)CCC2)C1c1cccs1` (stereo not given), the activation factor was 1.

In the case of `CN(C)/C=C(/C(=O)c1ccccc1Cl)S(C)(=O)=O`, the activation factor was 1.

With `COC(=O)c1nc(NC(=O)c2ccc(C(C)(C)C)cc2)n[nH]1`, the activation factor was 1.1.

With `CC(C)Oc1ccc(/C=C(\NC(=O)/C=C/c2ccco2)C(=O)NCCc2nc3ccccc3[nH]2)cc1`, the activation factor is 0.9.

As to `O=C(c1ccccc1)c1ccc(OCC(O)CN2CCCC2)cc1` (stereo not given), the activation factor is 1.

As for `COc1cc(S(=O)(=O)N2CCOCC2)ccc1NC(=O)COc1ccc(N(C)S(=O)(=O)c2ccc(C)cc2)cc1`, the activation factor was 1.

With `Cc1cc(C#N)c(SCC(N)=O)nc1-c1ccc(F)cc1`, the activation factor is 1.1.

As for `CC1=NNC(=O)C1CCC(=O)N/N=C\c1cccc(Cl)c1` (stereo not given), the activation factor was 1.

As for `CCOC(=O)c1sc2nc(C)nc(SCC(N)=O)c2c1C`, the activation factor is 1.1.

In the case of `COC(=O)c1cc(NC(=O)c2nn(C)c(=O)c3ccccc23)cc(C(=O)OC)c1`, the activation factor was 1.

Turning to `CCC(C(=O)Nc1ccc(C(C)C)cc1)c1ccccc1` (stereo not given), the activation factor was 1.

Turning to `CC(C)(C)c1ccc(/C=C/C(=O)Nc2ncccn2)cc1`, the activation factor was 1.

With `COC(=O)c1ccc(NC(=O)CSc2nncc3ccc(OC)c(OC)c23)cc1`, the activation factor is 1.

On to `COc1ccc(OCC(O)CNC(=O)Nc2ccc(Cl)cc2)cc1` (stereo not given), for which the activation factor is 0.9.

As for `Cc1ccc(CN2CCN(/N=C/c3cccnc3)CC2)c(C)c1`, the activation factor is 1.1.

Consider `CCC(C)(C)NC(=O)CN(Cc1cccs1)C(=O)CNS(=O)(=O)c1ccc(F)cc1`, for which the activation factor is 1.1.

Regarding `COc1cccc(CC2(CO)CCCN(CC3=Cc4cc(OC)ccc4OC3)C2)c1` (stereo not given), the activation factor is 0.9.

`CC1CCN(c2ccc(C(=O)NCc3ccc4c(c3)OCO4)cc2[N+](=O)[O-])CC1`: the activation factor was 0.8.

As to `Cc1cccc(C2=N/C(=C/c3cccs3)C(=O)O2)c1`, the activation factor was 1.

For `CCc1cc(C(=O)OC)c(NC(=O)CC2Sc3ccc(C(F)(F)F)cc3NC2=O)s1` (stereo not given), the activation factor was 0.9.

For the compound `Cc1ccc(C(=O)N/C(=C/c2ccc(-c3cccc([N+](=O)[O-])c3)o2)C(=O)NCCCN(C)C)cc1`, the activation factor was 1.

Regarding `COC(=O)NNC(=O)C1CCC(C)CC1` (stereo not given), the activation factor was 1.1.

Turning to `COC(=O)C(NS(=O)(=O)c1ccc(F)cc1)c1ccccc1` (stereo not given), the activation factor was 1.

In the case of `COc1ccc(Cl)cc1NC(=O)Cn1nc(-c2ccc(C)cc2)n(C)c1=S`, the activation factor was 1.1.

For the compound `CCc1ccc(N(CC(=O)Nc2sc3c(c2C(=O)OC)CCCC3)S(C)(=O)=O)cc1`, the activation factor is 0.8.

For `CN(CCOc1ccc(Br)cc1)CC(=O)Nc1cccc(S(=O)(=O)NC2=NCCC2)c1`, the activation factor is 0.9.

In the case of `OCCC1CN(Cc2ccc3nsnc3c2)CCN1C1CCCCC1` (stereo not given), the activation factor is 0.9.

For `O=C(CSc1nnc2ccc(-c3ccncc3)nn12)N1CCCCC1`, the activation factor is 1.

For `COc1cccc(C(=O)NCCSc2ccc(Br)cc2)c1`, the activation factor was 1.1.

For the compound `N#CCOc1ccc(C2=NO[C@@H]3[C@@H]4C[C@@H]([C@H]5C(=O)N(c6ccc7c(c6)OCO7)C(=O)[C@@H]45)[C@H]23)cc1`, the activation factor is 0.9.

In the case of `Cn1cc(/C=C/C(=O)N2CCCC(C(=O)c3ccc(C(F)(F)F)cc3)C2)cn1` (stereo not given), the activation factor was 1.

As to `COc1ccc(CCCc2nnc(SCc3nc4ccccc4c(=O)[nH]3)n2C)cc1`, the activation factor is 1.

In the case of `CN(C)c1ccc(/C=N/NC(=O)C(O)c2ccc(Br)cc2)cc1` (stereo not given), the activation factor was 1.

Turning to `Nc1nc(NC(=O)/C=C/c2ccccc2)nn1-c1ccccc1`, the activation factor is 1.

For the compound `COc1ccc(OC)c(C(=O)c2ccc(C(=O)N3CCN(Cc4csc(C)n4)CC3)cc2)c1`, the activation factor was 1.

For `O=C(Cc1ccccc1)NCC1OCCc2ccccc21` (stereo not given), the activation factor was 0.9.

Take `O=Cc1ccc(OCc2cn3ccccc3n2)cc1`: the activation factor was 1.1.

For the compound `CCCCC1S/C(=N/N=C/c2cccs2)NC1=O` (stereo not given), the activation factor was 1.3.

As for `Cc1cc2oc(C(=O)Nc3c(C)n(C)n(-c4ccccc4)c3=O)c(C)c2cc1Cl`, the activation factor is 1.1.

In the case of `CN1CCC(=NNC(=O)c2ccc(N(Cc3ccc(Cl)cc3)S(C)(=O)=O)cc2)CC1`, the activation factor was 0.8.
